This is an account of results in PubChem BioAssay.

The structures appear in SMILES notation. The source made the active and inactive calls.

Assay [1] has as its system PRMT1 (protein arginine N-methyltransferase 1). As to the kind of experiment: small molecules binding arginine methyltransferase PRMT1 – biochemical, small-molecule microarray, 635 nm fluorescence, primary screen (AID 1088).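 Also: binding of Prmt1 protein to compounds spotted on small-molecule microarray slides.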 The following applies: higher = more signal.
Assay [2] can be described thus: growth effects on S. cerevisiae YJM789 – YJM789 clinical isolate, OD600, 24 h, basal, primary screen (AID 1089).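 Also: growth of clinical yeast isolate S. cerevisiae YJM 789 seeded 1000 cells per well; test concentration not given here.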 The following applies: higher = more signal, called active from +8 up or from −8 down.
The nature of assay [3]: S. pombe growth modifiers, basal conditions – strain 972, OD600, 24 h, no modulator, primary screen (AID 1090).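 Also: basal condition with compound alone and no growth modifier present; test concentration not given here.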 The following applies: S. pombe 972 growth, higher = more signal, called active from +8 up or from −8 down.
Assay [4] in a line: budding yeast growth modifiers under rapamycin – strain BY4716, OD600, 96 h, primary screen (AID 1091). Also: test concentration not given here. The following applies: S. cerevisiae BY4716 + rapamycin, higher = more signal, called active from +8 up or from −8 down.
The target in assay [5] is Torsin-1A-interacting protein 2 (Homo sapiens) (UniProt Q8NFQ8). As to the kind of experiment: small molecules binding lysate-expressed LULL1 – cell lysate, human LULL1 lysate, 635/667 nm fluorescence, primary screen (AID 1092).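 Also: probe is lysate of COS7 cells overexpressing human LULL1; score merges per-feature 667 nm fluorescence with signal-to-noise.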 The following applies: small-molecule microarray, hLULL1 lysate binding, 635 nm fluorescence; higher = more signal.
Sequence of Torsin-1A-interacting protein 2 (Homo sapiens) (Q8NFQ8 whole entry, looked up): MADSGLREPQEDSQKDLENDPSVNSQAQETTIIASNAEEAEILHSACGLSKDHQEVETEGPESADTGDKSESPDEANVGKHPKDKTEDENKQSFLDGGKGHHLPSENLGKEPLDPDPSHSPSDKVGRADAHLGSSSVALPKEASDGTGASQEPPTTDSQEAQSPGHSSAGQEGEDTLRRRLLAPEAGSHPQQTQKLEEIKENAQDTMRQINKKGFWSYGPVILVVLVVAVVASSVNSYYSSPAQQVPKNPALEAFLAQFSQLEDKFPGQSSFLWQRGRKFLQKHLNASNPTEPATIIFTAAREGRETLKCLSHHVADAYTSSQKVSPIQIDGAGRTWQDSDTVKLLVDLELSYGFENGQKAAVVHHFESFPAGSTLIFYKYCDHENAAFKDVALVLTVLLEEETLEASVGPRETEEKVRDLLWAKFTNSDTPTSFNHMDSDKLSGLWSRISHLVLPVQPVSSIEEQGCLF
Assay [6] in a line: optical density change of DRC41 E. coli – strain DRC41, OD650, 24 h, E. coli filamentation project, primary screen (AID 1093).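 Also: MC1000 strain lacking acrAB efflux and sulA so SOS filamentation is blocked; test concentration not given here.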 The following applies: E. coli DRC41 growth, higher = more signal, called active from +8 up or from −8 down.
Assay [7] is described as follows: probe aLefty2 binding to arrayed compounds – biochemical, biotinylated probe, 635/667 nm fluorescence, primary screen (AID 1094).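 Also: score merges spot fluorescence near 667 nm with spot signal-to-noise ratio.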 The following applies: small-molecule microarray, higher = more signal.
Assay [8] concerns Noggin (protein binding on small-molecule microarray). As to the kind of experiment: small molecules binding Noggin protein – biochemical, 635/667 nm fluorescence, primary screen (AID 1095).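 Also: score merges 667 nm feature fluorescence with signal to noise over triplicate slides.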 The following applies: 635 nm fluorescence, higher = more signal.
In assay [9] the target is Neurogenic locus notch homolog protein 3 (Homo sapiens) (UniProt Q9UM47). As to the kind of experiment: small molecules binding NOTCH3 protein – biochemical, 635/667 nm fluorescence, primary screen (AID 1096). The following applies: small-molecule microarray, 635 nm fluorescence, higher = more signal.
Sequence of Neurogenic locus notch homolog protein 3 (Homo sapiens) (Q9UM47 whole entry, looked up): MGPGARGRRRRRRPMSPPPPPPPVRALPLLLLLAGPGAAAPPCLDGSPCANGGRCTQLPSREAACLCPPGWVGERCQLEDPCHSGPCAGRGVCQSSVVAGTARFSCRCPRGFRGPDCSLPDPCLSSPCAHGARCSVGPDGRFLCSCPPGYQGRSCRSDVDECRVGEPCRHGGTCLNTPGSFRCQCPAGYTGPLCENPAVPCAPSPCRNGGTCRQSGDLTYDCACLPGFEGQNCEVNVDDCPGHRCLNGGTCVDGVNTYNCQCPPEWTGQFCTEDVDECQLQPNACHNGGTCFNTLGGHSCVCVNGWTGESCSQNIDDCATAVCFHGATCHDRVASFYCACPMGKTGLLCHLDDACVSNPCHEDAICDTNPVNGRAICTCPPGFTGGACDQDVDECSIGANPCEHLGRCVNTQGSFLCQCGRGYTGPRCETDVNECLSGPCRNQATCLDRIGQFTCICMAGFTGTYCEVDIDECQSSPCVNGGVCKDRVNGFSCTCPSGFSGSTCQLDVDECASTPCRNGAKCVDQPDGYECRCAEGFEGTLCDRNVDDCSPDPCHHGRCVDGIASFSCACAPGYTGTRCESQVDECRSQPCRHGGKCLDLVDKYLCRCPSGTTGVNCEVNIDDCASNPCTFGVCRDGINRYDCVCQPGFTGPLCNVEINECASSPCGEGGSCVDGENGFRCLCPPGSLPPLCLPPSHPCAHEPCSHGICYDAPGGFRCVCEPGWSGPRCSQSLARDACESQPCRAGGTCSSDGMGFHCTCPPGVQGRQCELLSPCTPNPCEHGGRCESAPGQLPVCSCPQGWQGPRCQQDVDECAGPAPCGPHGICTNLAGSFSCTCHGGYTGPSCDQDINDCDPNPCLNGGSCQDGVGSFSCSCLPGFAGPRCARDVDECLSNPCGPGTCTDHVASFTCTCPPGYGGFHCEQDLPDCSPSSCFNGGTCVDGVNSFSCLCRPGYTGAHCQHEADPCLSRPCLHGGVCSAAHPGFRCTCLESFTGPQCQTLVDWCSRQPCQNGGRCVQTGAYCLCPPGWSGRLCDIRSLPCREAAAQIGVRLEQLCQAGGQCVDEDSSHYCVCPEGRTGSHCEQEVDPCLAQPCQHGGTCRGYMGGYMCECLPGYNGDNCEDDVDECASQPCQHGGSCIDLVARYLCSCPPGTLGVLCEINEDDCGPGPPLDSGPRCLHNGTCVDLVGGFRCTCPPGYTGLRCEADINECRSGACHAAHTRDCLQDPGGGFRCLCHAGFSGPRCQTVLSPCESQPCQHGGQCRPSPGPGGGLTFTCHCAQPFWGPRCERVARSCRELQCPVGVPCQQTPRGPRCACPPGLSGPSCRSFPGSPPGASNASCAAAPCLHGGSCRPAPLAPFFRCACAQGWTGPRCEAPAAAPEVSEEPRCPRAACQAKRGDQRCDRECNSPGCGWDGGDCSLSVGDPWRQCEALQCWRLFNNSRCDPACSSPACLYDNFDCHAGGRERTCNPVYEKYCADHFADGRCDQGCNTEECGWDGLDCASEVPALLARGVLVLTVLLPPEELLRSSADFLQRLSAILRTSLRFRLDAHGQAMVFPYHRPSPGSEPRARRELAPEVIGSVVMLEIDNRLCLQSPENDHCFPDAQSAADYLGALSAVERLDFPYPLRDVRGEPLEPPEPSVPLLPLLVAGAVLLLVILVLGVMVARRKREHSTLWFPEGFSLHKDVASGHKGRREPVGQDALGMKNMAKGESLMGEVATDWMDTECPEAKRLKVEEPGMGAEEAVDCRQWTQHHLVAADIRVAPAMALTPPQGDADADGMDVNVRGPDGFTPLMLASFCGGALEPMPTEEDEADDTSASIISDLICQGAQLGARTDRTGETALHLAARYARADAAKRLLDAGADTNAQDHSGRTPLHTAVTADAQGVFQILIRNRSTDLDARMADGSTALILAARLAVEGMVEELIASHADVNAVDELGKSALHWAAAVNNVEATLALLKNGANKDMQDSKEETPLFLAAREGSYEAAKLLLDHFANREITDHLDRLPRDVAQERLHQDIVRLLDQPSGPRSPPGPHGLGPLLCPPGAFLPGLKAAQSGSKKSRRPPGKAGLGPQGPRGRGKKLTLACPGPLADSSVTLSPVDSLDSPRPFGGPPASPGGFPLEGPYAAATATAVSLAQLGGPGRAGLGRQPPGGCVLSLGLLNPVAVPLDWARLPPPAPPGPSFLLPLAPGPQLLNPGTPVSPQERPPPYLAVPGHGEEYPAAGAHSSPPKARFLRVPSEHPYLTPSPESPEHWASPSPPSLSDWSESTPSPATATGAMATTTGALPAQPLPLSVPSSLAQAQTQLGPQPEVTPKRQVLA
Assay [10] is described as follows: probe aEGFR binding to arrayed compounds – biochemical, biotinylated probe, 635/667 nm fluorescence, primary screen (AID 1097).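 Also: probe is a biotinylated anti-EGFR antibody binding compounds printed on slides; score combines fluorescence near 667 nm and signal to noise of each spot.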 The following applies: small-molecule microarray, higher = more signal.
The test system of assay [11] is Plasmodium falciparum Sir2 (PF13_0152, Sir2A). As to the kind of experiment: Plasmodium falciparum Sir2A binding compounds – biochemical, small-molecule microarray, 635 nm fluorescence, primary screen (AID 1098).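 Also: score merges spot fluorescence intensity with its signal-to-noise ratio.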 The following applies: fluorescence 635 nm, higher = more signal.
Assay [12] is described as follows: probe aDKK1 binding to arrayed compounds – biochemical, biotinylated probe, 635/667 nm fluorescence, primary screen (AID 1099).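 Also: score merges 667nm spot fluorescence with signal to noise across triplicate slides; reference of the scale not given here.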 The following applies: small-molecule microarray, higher = more signal.
Assay [13] in a line: probe aCHRDL2 binding to arrayed compounds – biochemical, biotinylated probe, 635/667 nm fluorescence, primary screen (AID 1100). The following applies: small-molecule microarray, higher = more signal.
The nature of assay [14]: change in splice reporter luminescence, either direction, cell-based, HEK293, spliceosome inhibition project, primary screen (AID 1101).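 Also: HEK293 cells carrying a splicing-competent luciferase reporter gene; test concentration not given here.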 The following applies: HEK293 splicing luciferase reporter, 24 h, higher = more signal, called active from +8 up or from −8 down. On the technique in general: Reporter assays use an easily measured gene product as a stand-in for the process of interest.

The target of assay [15] is Fibroblast growth factor 10 (Homo sapiens) (UniProt O15520). As to the kind of experiment: compounds binding fibroblast growth factor 10 – biochemical, small-molecule microarray, 635 nm fluorescence, primary screen (AID 1102). The following applies: FGF10 binding, fluorescence 635 nm, higher = more signal.
Sequence of Fibroblast growth factor 10 (Homo sapiens) (O15520 whole entry, looked up): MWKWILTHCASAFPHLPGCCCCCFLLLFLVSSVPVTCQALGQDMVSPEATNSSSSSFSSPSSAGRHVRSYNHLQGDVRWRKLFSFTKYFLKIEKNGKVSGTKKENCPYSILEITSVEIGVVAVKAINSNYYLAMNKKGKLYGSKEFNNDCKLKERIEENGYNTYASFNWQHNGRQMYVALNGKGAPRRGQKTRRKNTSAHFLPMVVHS
The test system of assay [16] is glycogen synthase kinase-3 (GSK3A per assay name; protocol says GSK3B). As to the kind of experiment: compounds binding glycogen synthase kinase-3 – biochemical, small-molecule microarray, 635 nm fluorescence, GSK3A, primary screen (AID 1103). Also: the record names both GSK3A and GSK3B. The following applies: fluorescence 635 nm, higher = more signal.
The target of assay [17] is Epidermal growth factor receptor (Homo sapiens) (UniProt P00533). As to the kind of experiment: compounds binding epidermal growth factor receptor – biochemical, small-molecule microarray, 635 nm fluorescence, primary screen (AID 1104).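 Also: score merges 667 nm emission intensity with spot signal to noise over triplicate slides.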 The following applies: EGFR binding, higher = more signal.
Sequence of Epidermal growth factor receptor (Homo sapiens) (P00533 whole entry, looked up): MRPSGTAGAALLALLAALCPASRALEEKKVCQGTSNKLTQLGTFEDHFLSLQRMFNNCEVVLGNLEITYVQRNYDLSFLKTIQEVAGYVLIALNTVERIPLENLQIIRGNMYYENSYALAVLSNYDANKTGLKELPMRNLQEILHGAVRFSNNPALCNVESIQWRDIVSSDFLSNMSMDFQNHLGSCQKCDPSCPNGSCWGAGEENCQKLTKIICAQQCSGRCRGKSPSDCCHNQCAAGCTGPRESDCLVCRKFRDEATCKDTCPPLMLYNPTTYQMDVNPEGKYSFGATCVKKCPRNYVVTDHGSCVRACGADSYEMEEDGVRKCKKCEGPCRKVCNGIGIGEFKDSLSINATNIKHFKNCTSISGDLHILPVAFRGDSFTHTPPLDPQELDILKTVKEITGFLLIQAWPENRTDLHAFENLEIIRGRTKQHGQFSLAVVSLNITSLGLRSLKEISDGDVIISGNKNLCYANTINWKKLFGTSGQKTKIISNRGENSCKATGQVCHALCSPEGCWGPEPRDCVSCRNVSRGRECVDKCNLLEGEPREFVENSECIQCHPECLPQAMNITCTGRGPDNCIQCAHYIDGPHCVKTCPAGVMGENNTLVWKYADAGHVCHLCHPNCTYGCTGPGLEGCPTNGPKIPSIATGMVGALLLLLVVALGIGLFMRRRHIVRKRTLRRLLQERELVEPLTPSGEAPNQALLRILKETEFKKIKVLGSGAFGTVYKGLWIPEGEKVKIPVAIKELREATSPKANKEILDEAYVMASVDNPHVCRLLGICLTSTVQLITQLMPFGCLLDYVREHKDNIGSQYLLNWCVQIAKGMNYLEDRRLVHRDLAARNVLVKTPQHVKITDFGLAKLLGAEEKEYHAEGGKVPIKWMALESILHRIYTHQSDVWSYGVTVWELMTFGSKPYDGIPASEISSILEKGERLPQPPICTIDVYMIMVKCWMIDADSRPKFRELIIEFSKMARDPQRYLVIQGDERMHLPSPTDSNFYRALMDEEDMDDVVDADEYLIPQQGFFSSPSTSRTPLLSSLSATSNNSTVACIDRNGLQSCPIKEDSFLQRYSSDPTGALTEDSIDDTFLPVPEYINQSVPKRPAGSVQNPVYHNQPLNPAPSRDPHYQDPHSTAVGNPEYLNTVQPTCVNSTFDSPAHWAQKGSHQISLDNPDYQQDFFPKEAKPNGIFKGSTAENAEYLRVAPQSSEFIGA
Assay [18] has as its target Follistatin-related protein 3 (Homo sapiens) (UniProt O95633). As to the kind of experiment: compounds binding follistatin-related protein 3 – biochemical, small-molecule microarray, 635 nm fluorescence, primary screen (AID 1105).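 Also: score merges emission near 667 nm and signal to noise per printed spot across three slides.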 The following applies: FSTL3 binding, higher = more signal.
Assay [19] has as its target Dickkopf-related protein 1 (Homo sapiens) (UniProt O94907). As to the kind of experiment: small molecules binding DKK1 protein – biochemical, small-molecule microarray, 635 nm fluorescence scan, primary screen (AID 1106).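 Also: score merges emission near 667 nm with signal to noise over three replicate slides.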 The following applies: higher = more signal.
Assay [20] has as its system Inhibin beta A chain (activin A). As to the kind of experiment: small molecules binding activin A – biochemical, small-molecule microarray, 635 nm fluorescence scan, primary screen (AID 1107).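 Also: mouse activin A protein probed at 4.33 µg/mL on printed slides; score merges bound-protein fluorescence near 667 nm with spot signal-to-noise.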 The following applies: INHBA, higher = more signal.

Sequence of Follistatin-related protein 3 (Homo sapiens) (O95633 whole entry, looked up): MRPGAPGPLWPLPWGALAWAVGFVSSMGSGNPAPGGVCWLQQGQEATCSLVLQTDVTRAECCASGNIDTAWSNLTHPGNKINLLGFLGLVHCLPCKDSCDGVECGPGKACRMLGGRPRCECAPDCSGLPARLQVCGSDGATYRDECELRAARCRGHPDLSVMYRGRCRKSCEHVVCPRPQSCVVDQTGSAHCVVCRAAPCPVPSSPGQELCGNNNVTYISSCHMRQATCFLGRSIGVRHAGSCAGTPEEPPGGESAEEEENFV
Sequence of Dickkopf-related protein 1 (Homo sapiens) (O94907 whole entry, looked up): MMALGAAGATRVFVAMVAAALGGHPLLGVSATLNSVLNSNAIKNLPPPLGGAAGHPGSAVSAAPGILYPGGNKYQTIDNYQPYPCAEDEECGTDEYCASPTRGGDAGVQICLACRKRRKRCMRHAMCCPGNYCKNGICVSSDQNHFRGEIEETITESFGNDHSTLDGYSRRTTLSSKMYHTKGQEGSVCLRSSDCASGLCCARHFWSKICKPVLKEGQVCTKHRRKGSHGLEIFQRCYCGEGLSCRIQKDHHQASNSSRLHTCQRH

As for `COC(=O)CC=C[C@@H](C)[C@@H](C=NO[C@@H](C)c1cn([C@H](CO)Cc2ccccc2)nn1)NS(=O)(=O)c1ccc(C)cc1`, the composite z-score in assay [1] was 0.526; in assay [5], 0.112; in assay [7] it was -0.247; in [8], 0.321; in assay [9], 0.381; in [10], -0.0398. Moreover, the composite z-score in assay [11] is 1.18; in assay [12] it was -0.0838; in assay [13], -0.668; in assay [15], 0.582; in assay [16] it was 0.252; in [17] it was 0.519. The composite z-score in [18] was found to be 0.449; in assay [19], 0.47; in [20], 0.408. The z-score in [2] is -2.32 (inactive); in [3] it was -1.2 (inactive); in assay [4], -0.88 (inactive); in assay [6] it was 0.122 (inactive); in assay [14] it was -0.83 (inactive).

With `COC(=O)CC=C[C@@H](C)[C@@H](C=NO[C@@H]1O[C@H](COC(C)=O)[C@@H](OC(C)=O)[C@H](OC(C)=O)[C@H]1OC(C)=O)OC`, the composite z-score in [1] was 1.18; in assay [5], 0.062; in assay [7] it was -0.0397; in assay [8], 0.27; in assay [9], -0.297; in assay [10], -0.0506. Moreover, the composite z-score in [11] was -0.225; in assay [12], -0.194; in assay [13], -0.463; in [15] it was -0.481; in [16] it was -0.757; in assay [17] it was 0.383. For the same molecule, the results for the composite z-score in assay [18], in [19] and in assay [20] were -0.4, -2.27 and -2.01, respectively. The z-score in assay [2] is 0.492 (inactive); in [3], 0.146 (inactive); in [4], 0.119 (inactive); in assay [6], -0.742 (inactive); in assay [14], 0.869 (inactive).

`CO[C@H]1COC(=O)CC=C[C@@H](C)[C@H](OC)COC(=O)CCC[C@@H]1C`: the composite z-score is 0.76 in [1]; -0.552 in [5]; -0.17 in [7]; 0.978 in assay [8]; 0.288 in [9]; -0.163 in assay [10]. The composite z-score in assay [11] was 0.786; in [12] it was -0.175; in assay [13] it was -0.791; in [15], 0.254; in [16] it was 0.274; in assay [17], 0.487. For the same molecule, the results for the composite z-score in assay [18], in assay [19] and in assay [20] were 0.633, 1.19 and 1.25, respectively. Besides, the z-score in assay [2] is -1.47 (inactive); in assay [3] it was -0.441 (inactive); in assay [4], -1.37 (inactive); in assay [6], -0.351 (inactive); in assay [14], -1.16 (inactive).

`CC(=O)OC[C@H]1OC(ON=CC[C@@H]2C=C[C@H](OC(C)=O)[C@@H](COC(C)=O)O2)[C@H](OC(C)=O)[C@@H](OC(C)=O)[C@@H]1OC(C)=O` (stereo not given in full): the composite z-score is 1.4 in [1]; 0.828 in [5]; 0.106 in assay [7]; 0.612 in assay [8]; 0.448 in assay [9]; 0.145 in [10]. The composite z-score in assay [11] is 0.119; in assay [12] it was -0.0393; in assay [13], 0.265; in assay [15], 0.384; in assay [16] it was 0.0032; in assay [17], 0.261. The composite z-score in assay [18] was -0.368; in [19] it was -0.416; in [20] it was -2.75. Besides, the z-score in assay [2] is -0.763 (inactive); in [3], 0.17 (inactive); in [4], -0.64 (inactive); in [6], -0.16 (inactive); in assay [14], 0.632 (inactive).

For `CO[C@H]1COC(=O)CCC[C@@H](C)[C@H](OC)COC(=O)[C@@H](C)NC(=O)CC=C[C@@H]1C`, the composite z-score in [1] was 1.4; in [5], -1.7; in assay [7], -0.145; in [8], 1.27; in assay [9], 0.571; in assay [10], 0.0115. Besides, the composite z-score in [11] is 1.69; in assay [12], -0.502; in assay [13] it was -1.14; in assay [15], 0.313; in assay [16] it was 0.97; in [17] it was 1.2. Besides, the composite z-score in assay [18] was 0.938; in assay [19] it was 1.57; in assay [20], 1.21. Moreover, the z-score in [2] was -0.994 (inactive); in assay [3], -1.11 (inactive); in [4], 0.0722 (inactive); in [6], -0.597 (inactive); in assay [14] it was -1.15 (inactive).
